In the library only some 3.2% were active in any assay of this set; here they are far more common.
Sm TGR block = blocks Schistosoma mansoni thioredoxin glutathione reductase; Q962Y6; purified TGR, DTNB reduction, TNB absorbance 405 nm; Potency, µM (top dose mostly 114 µM), inactives show at the top dose activity change, negative = inhibition, hits mostly inhibitors; hit rate 3% among 360,000; also: nearly all actives have a fitted effect of over 60% in size
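First, TGR (20 nM dispensed) and NADPH were mixed with compound. Second, a 15 min room-temperature incubation followed. Third, further NADPH and then DTNB were added to start the reaction. Finally, TNB absorbance was monitored kinetically.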
Tb PYK inh = T. brucei pyruvate kinase inhibition; Q57TT1; hit rate 0.12% among 410,000; Potency, µM (highest dose often 76.8 µM), for the others: at the top dose activity, negative = inhibition, most hits filed as inhibitors; AID 624173; TbPYK enzyme, Kinase-Glo Plus ATP luminescence, 45 min; also: nearly all actives have a fitted effect of over 50% in size
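Readout: single end-point luminescence (Kinase-Glo Plus, 10 min). Reaction conditions were TbPYK/substrate plus 130 uM ADP, 45 min at RT, pH 7.2 TEA buffer. No-enzyme wells served as controls, and data were normalized before concentration-response fitting.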
AMA1 RON2 block = AMA1-RON2 (P. falciparum) interaction inhibition | AlphaScreen AMA1-biotinylated RON2 peptide binding | Potency, µM (highest dose often 58.2 µM), inactives show at the highest dose activity change, negative = inhibition, hits mostly inhibitors | hit rate 0.2% among 360,000;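 also: 0% = vehicle wells and -100% = peptide control; nearly all actives have a fitted effect of over 45% in size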
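AMA1 (3D7) with his tag at 25 nM final met compounds first, then biotinylated RON2 peptide at 25 nM; detection used donor plus acceptor beads, 10 µg/mL apiece, read by AlphaScreen after 30 min at room temperature.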
RE007 growth inh = less growth of the S. pombe RE007 Vpr strain; S. pombe RE007 Vpr strain, BacTiter-Glo ATP luminescence, 24 h; Potency, µM (highest dose often 92.2 µM), for inactives: top-dose activity change, negative = less growth, usual class: inhibitors; hit rate 0.21% among 360,000; AID 651644; active = well fitted falling curve with a large enough effect; inconclusive = small, poorly fitted or top-dose-only effect; inactive = no such curve, though single readings can be large or run the other way; also: nearly all actives have a fitted effect of over 50% in size
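Fission yeast strain RE007, carrying one chromosomally integrated HIV-1 vpr copy, was seeded at OD 0.01 in PMG+AL medium with 23 nL pinned compound. After 24 h at 30 °C and 99% humidity, viability was read by BacTiter-Glo luminescence.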
LmPK inh = inhibitors of Leishmania mexicana pyruvate kinase; Q27686; purified LmPK, Kinase-Glo ATP luminescence, 1 h; Potency, µM (series often up to 57.5 µM), without a hit: at the top dose activity change, negative = inhibition, actives largely listed as inhibitors; hit rate 0.37% among 290,000; AID 1721
Target sequence (Q27686 whole entry, looked up): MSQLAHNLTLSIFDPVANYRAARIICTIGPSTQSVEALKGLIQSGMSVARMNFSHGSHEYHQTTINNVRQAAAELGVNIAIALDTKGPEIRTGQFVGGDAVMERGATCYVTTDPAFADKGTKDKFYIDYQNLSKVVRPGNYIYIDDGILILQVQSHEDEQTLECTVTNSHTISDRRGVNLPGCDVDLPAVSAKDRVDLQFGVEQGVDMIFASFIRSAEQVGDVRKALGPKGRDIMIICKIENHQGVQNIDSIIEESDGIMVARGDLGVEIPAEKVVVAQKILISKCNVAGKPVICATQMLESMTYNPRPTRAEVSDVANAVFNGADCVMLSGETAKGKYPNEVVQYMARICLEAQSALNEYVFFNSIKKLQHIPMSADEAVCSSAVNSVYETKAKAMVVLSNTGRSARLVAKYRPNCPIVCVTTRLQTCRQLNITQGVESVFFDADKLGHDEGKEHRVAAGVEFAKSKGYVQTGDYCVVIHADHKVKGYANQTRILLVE
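Kinase-Glo luminescence read after 1 h RT reaction of 0.1 nM LmPK with 0.5 mM PEP and 0.1 mM ADP. Activity scaled between uninhibited and enzyme-free controls.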
Numbers without * were called inactive; ? = inconclusive; / = no result given; [ ] = dose if it differs, or a comment. Unless noted, calls follow the shape of the dose curve; as a rule, active = well fitted curve in the direction sought with a large enough effect; inconclusive = small, poorly fitted or top-dose-only effect, or another doubt; inactive = no such curve, though single readings can be large; an effect the other way counts as inactive or inconclusive. Unless noted, % is scaled to controls: 0 for no effect and ±100 for the full control effect; potency is read from the fitted curve at half-maximal effect.

SMILES	Sm TGR block	Tb PYK inh	AMA1 RON2 block	RE007 growth inh	LmPK inh
C[C@@H]1[C@H](O)[C@@H](C)C=CC=CCCC=CC=CC=CC=C[C@H](O[C@H]2O[C@@H](C)[C@H](O)[C@@H](N)[C@@H]2O)CC2O[C@](O)(C[C@@H](O)[C@H](O)CC[C@@H](O)C[C@@H](O)C[C@@H](O)CC(=O)O[C@H]1C)C[C@H](O)[C@H]2C(=O)O	/	0%	/	/	/
CC(C)(C)C(=O)Cn1c(=O)n(CCCCCC(=O)NCc2ccc3c(c2)OCO3)c(=O)c2sccc21	-6%	-1%	/	/	/
Cc1cccc(C)c1OCCn1c(C2CC(=O)N(Cc3ccc(F)cc3)C2)nc2ccccc21 (centres undefined)	-4%	4%	/	/	/
O=C1OC2(c3ccc(O)cc3Oc3cc(O)ccc32)c2ccccc21	/	4%	/	/	/
Cc1cc(C)c(NC(=O)c2nc3ccccc3nc2N2CCCCC2)c(C)c1	5%	1%	/	/	/
Cc1cccc(N2CCN(C(=O)c3ccc(CS(=O)Cc4cccc(Cl)c4)o3)CC2)c1C (centres undefined)	40µM*	-1%	-9%	-9%	-1%
Nc1ccc2nc(-c3ccccn3)[nH]c2c1	1%	-14%	?	-18%	20µM*
COc1ccccc1-n1c(-c2cccnc2)n[nH]c1=S	8%	?	-8%	12%	14µM*
O=C(c1ccc(CS(=O)(=O)c2ccccc2)o1)N1CCC2(CC1)OCCO2	22µM*	-4%	-25%	-8%	1%
O=C(CSCc1ccco1)c1ccc(Cl)s1	28µM*	/	/	/	-6%
COc1cc2c(cc1OC)C1=C(C#N)CCC(=NC(=O)c3ccco3)N1CC2	/	1%	8%	-15%	1%
COc1ccccc1CNC(=O)Cn1cc2c(n1)-c1c(oc(C(=O)N3CCOCC3)c1C)CC2	-4%	-2%	/	/	/
COc1cc(NS(=O)(=O)c2ccc(NC(=S)NC(=O)c3ccco3)cc2)nc(OC)n1	32µM*	-2%	8%	-1%	9%
Cc1csc(NC(=O)c2ccoc2C)n1	-16%	?	0%	?	16µM*
CCOC(=O)c1ccc(-c2ccc(CO)o2)cc1	35µM*	-13%	-9%	-23%	-25%
C=CC(=O)Nc1cc2c(Nc3ccc(F)c(Cl)c3)ncnc2cc1OCCCN1CCOCC1	/	-8%	/	/	/
CSc1nn(Cc2ccc(F)cc2)c(N(C(C)=O)C(C)=O)c1S(=O)(=O)c1ccccc1	-35%	-6%	/	/	/
CCOc1ccc(Nc2cc(C)nc3nncn23)cc1	0%	1%	/	/	/
FC(F)(F)c1ccccc1-n1c(-c2cnccn2)n[nH]c1=S	-4%	?	67%	8%	?
Cc1cccc(-n2c(SCC(=O)Nc3ccc(C)c(C)c3)nc3n[nH]c(C)c3c2=N)c1	-1%	-6%	/	/	/
O=C(c1cc(-c2ccco2)on1)N1CCc2ccccc2C1	13µM*	-11%	13%	-4%	4%
COc1cc(OC)c(NC(=O)N2CCC(CN3CCCC3)CC2)cc1Cl	-5%	-4%	/	/	/
COc1ccc2[nH]c(=O)c(CN(C(=O)c3ccco3)C(C)C)cc2c1	2%	-4%	11%	7%	2%
COc1ccc2c3c(c(=O)oc2c1)C1O[C@](CCCCN2C(=O)c4ccccc4C2=O)(Cc2cc(OC)c(OC)cc21)O3	?	/	/	/	-2%[11.5 µM]
Cc1ccc(NC(=O)Cn2nc(-c3ccncc3)ccc2=O)cc1Cl	?	1%	/	/	/
SMILES	Sm TGR block	Tb PYK inh	AMA1 RON2 block	RE007 growth inh	LmPK inh
O=[N+]([O-])c1ccc2c(c1)nc1n2CCN(c2ccccc2)C1	28µM*	4%	28%	2%	4%
COc1c(O)c(=O)n2c3ccccc3c3ccnc1c32	4µM*	0%	1%	-20%	/
O=Cc1sc(=O)n(Cc2cccc(C(=O)O)c2)c1Cl	3%	-14%	-9%	-2%	1%
COc1cc(/C=C2\C(=O)N(c3ccccc3)N=C2C)ccc1Oc1ccc([N+](=O)[O-])cc1[N+](=O)[O-]	14µM*	-5%	-28%	/	1%
O=C(c1ccccc1)c1ccc2nc(N3CCN(c4ccccc4)CC3)c3nncn3c2c1	0%	-2%	/	/	/
CN1/C(=C/C2CC(=O)NC2=O)C(C)(C)c2ccccc21 (centres undefined)	45µM*	8%	1%	3%	-1%
COc1ccc(NC(=O)CC2C(=O)N(CCc3ccccc3)C(=S)N2Cc2cccnc2)cc1 (centres undefined)	-2%	0%	-12%	14%	0%
Cn1ncc(S(=O)(=O)Cc2ccccc2)c(Cl)c1=O	0.16µM*	-5%	17%	-20%	5%
CCCCN(C)CCNC(=O)c1cc(=O)[nH]c2ccc(S(=O)(=O)N3CCCCCC3)cc12	1%	-10%	/	/	/
N#CC1=C(SCC(=O)Nc2ccccc2)NC(=O)CC1c1ccco1 (centres undefined)	/	-8%	-1%	11%	/
COC(=O)c1ccc(Cl)c(NC(=O)C2CCN(S(=O)(=O)Cc3ccccc3)CC2)c1	-13%	2%	/	/	/
Cc1c(N2C(=O)/C(=C/c3ccccc3)SC2=S)c(=O)n(-c2ccccc2)n1C	6%	0%	24%	21%	-1%
COc1ccc(S(=O)(=O)Nc2cccc(-c3ccc(N4CCC(C)CC4)nn3)c2)cc1OC	1%	-12%	/	/	/
C(=C\c1ccc2ccccc2n1)/c1ccccc1	3%	-15%	53%	?	13µM*
Cc1ccc(-c2nc3c(C)cccn3c2Nc2ccccc2C)s1	8.9µM*	-3%	/	/	/
CC1=CC(C)(C)Nc2ccc(Cc3ccc4c(c3)C(C)=CC(C)(C)N4)cc21	4µM*	-8%	16µM*	-5%	2%
COc1cccc(NC(=O)Cc2ccccc2)c1	-11%	-4%	2%	?	-2%
Cc1ccnc(NC(c2cc(C)ccc2O)c2ccc3cccnc3c2O)c1 (centres undefined)	0.35µM*	50%	/	/	/
O=C(CBr)c1ccc([N+](=O)[O-])c(CS(=O)(=O)c2ccc(Cl)cc2)c1	5µM*	-3%	-10%	/	?
COC(=O)c1ccc(CS(=O)(=O)c2ccc(C)cc2)o1	11µM*	4%	11%	-4%	16%
N#CC(C#N)=C1C(=O)N(CCN2CCOCC2)c2ccccc21	3.5µM*	-5%	2%	59%	0%
Cn1ncc2c(NCc3ccc(F)cc3)ncnc21	14%	-2%[15.4 µM]	/	/	/
COC(=O)c1ccc2c(=O)[nH]c(CN3c4ccccc4CC3C)nc2c1 (centres undefined)	7.1µM*	-6%	41%	12%	10%
O=S(=O)(CCSc1ccccn1)c1nc2ccccc2s1	0.79µM*	5%	21%	?	5%
C[C@@H]1NC(=O)N[C@@H]1CCCCCC(=O)O	/	-3%	?	12%	/
Cc1cc(C)nc(NS(=O)(=O)c2ccc(NC(=S)NC(=O)c3ccco3)cc2)n1	14µM*	1%	-4%	-12%	10%
